Reference: the supplement of paper PMC3545927
Some of the results follow. How many sequences the whole screen found active is unknown.

Target: furin, P09958
Experiment: furin cleavage Z-score vs untreated control; higher = more cleavage, active = 3.5 or more, inactive = 1 or less, 8 variable residues between constant flanks
Summary of the method: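 Furin-free reactions served as the baseline for the cleavage Z-score, which is the log read count lowess-adjusted and scaled by median absolute deviation. Counts came from released DNA, adapter-tagged by PCR and sequenced. Purified furin had cut 8-mer peptides fused to a cDNA oligonucleotide on magnetic beads during 7.5, 15 or 30 min at 1:10 enzyme:substrate.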
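Further: purified furin at 1:10 enzyme:substrate in 50 mM HEPES pH 7.5.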

Sequence of furin, P09958 (P09958 whole entry): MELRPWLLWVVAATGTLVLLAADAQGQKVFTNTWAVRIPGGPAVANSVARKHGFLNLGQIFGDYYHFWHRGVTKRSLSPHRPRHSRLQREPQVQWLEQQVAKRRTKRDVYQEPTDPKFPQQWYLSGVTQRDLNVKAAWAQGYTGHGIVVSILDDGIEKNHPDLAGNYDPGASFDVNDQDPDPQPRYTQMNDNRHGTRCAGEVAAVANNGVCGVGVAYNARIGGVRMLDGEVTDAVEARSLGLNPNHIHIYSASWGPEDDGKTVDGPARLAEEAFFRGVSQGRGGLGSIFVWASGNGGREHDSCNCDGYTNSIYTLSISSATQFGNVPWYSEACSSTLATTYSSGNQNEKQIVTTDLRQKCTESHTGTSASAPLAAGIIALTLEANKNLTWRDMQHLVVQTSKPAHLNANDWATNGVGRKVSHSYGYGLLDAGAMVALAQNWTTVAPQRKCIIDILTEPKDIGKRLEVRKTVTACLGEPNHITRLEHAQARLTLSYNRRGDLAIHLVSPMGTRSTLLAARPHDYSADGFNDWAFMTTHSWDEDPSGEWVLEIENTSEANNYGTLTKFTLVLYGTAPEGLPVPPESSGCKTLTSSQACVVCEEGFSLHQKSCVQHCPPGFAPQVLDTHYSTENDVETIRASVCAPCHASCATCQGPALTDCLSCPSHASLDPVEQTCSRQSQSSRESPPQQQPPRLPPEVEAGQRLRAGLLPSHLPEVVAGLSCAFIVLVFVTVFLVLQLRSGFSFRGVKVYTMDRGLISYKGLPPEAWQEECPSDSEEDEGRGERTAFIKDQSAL

Row | Sequence | furin cleavage Z-score (7.5 min) | furin cleavage Z-score (15 min) | furin cleavage Z-score (30 min)
1 | CARRRRKVLAAGNASASA [FS-2181] | -0.244 (inactive) | 1.09 | 1.13
2 | CARRRRRTAIAGNASASA [FS-2080] | 4.79 (active) | 6.3 (active) | 6.06 (active)
3 | CARRRRTAILAGNASASA [FS-2799] | 5.32 (active) | 8.15 (active) | 8.93 (active)
4 | CAAARVTAILAGNASASA [HC1131] | 0.0621 (inactive) | 1.08 | -0.5 (inactive)
5 | CARRRRTAFAAGNASASA [FS-2798] | 5.77 (active) | 8.03 (active) | 7.17 (active)
6 | CARRRRTALAAGNASASA [FS-2800] | 7.39 (active) | 9.46 (active) | 7.26 (active)
7 | CALTHIDAHFAGNASASA [HC943] | -1.16 (inactive) | -1.18 (inactive) | -0.971 (inactive)
8 | CAGLPVSARRAGNASASA [HC660] | -1.44 (inactive) | -0.486 (inactive) | -0.384 (inactive)
9 | CARKTRSARRAGNASASA [FS-2040] | 7.75 (active) | 10.4 (active) | 8.66 (active)
10 | CAGWKRARRAAGNASASA [FS-246] | 10.7 (active) | 11 (active) | 9.68 (active)
11 | CARKTRSHTAAGNASASA [FS-3225] | 4.24 (active) | 5.12 (active) | 4.27 (active)
12 | CARATRARRAAGNASASA [FS-82] | 10.6 (active) | 10.6 (active) | 7.6 (active)
13 | CALLGCIITSAGNASASA [HC680] | -0.345 (inactive) | -1.06 (inactive) | -1.24 (inactive)
14 | CANREVPCHRAGNASASA [HC2441] | 1.82 | -0.276 (inactive) | 0.432 (inactive)
15 | CAEVVTSTNVAGNASASA [HC2241] | 0.759 (inactive) | 0.285 (inactive) | 0.157 (inactive)
16 | CAITGHVKNGAGNASASA [HC1178] | -0.0306 (inactive) | -2.29 (inactive) | -0.221 (inactive)
17 | CAGIQYLAGLAGNASASA [HC1046] | 0.778 (inactive) | 0.268 (inactive) | 0.333 (inactive)
18 | CARKKKVWDYAGNASASA [FS-2424] | 0.95 (inactive) | -1.66 (inactive) | -0.314 (inactive)
19 | CARKTRARRAAGNASASA [FS-489] | 11.1 (active) | 11.3 (active) | 9.01 (active)
20 | CARRHEKKRKAGNASASA [FS-1653] | -1.27 (inactive) | -0.15 (inactive) | -1.21 (inactive)
21 | CARRHRATRKAGNASASA [FS-1266] | 7.21 (active) | 8.97 (active) | 6.15 (active)
22 | CARRKKEVRKAGNASASA [FS-2449] | -0.452 (inactive) | -0.724 (inactive) | 1.33
23 | CARFDRIAHTAGNASASA [FS-2552] | 0.362 (inactive) | -0.331 (inactive) | 0.407 (inactive)
24 | CARRHRARRAAGNASASA [FS-1265] | 12.1 (active) | 11 (active) | 9.18 (active)
25 | CARKTRSTHTAGNASASA [FS-3226] | 10.5 (active) | 11.5 (active) | 7.23 (active)
26 | CARFFRYLHTAGNASASA [FS-2920] | -0.737 (inactive) | -1.73 (inactive) | 0.025 (inactive)
27 | CAFCALARKMAGNASASA [HC621] | 0.374 (inactive) | 0.367 (inactive) | 0.832 (inactive)
28 | CAQDVVCCSMAGNASASA [HC2122] | -0.38 (inactive) | -0.828 (inactive) | -1.79 (inactive)
29 | CALLFNILGGAGNASASA [HC1064] | -0.771 (inactive) | -1.63 (inactive) | -1.52 (inactive)
